Screening results as filed in PubChem.
The list is not random: actives were taken first. Their share in the collection is about 19%.
TDP1 cell noCPT: qHTS for Inhibitors of human tyrosyl-DNA phosphodiesterase 1 (TDP1): qHTS in cells in absence of CPT. DT40 Tdp1-/- hTDP1 cells, no CPT, ATP luminescence, 48 h. Potency, µM (series often up to 46.2 µM), for inactives: at the highest dose activity change, negative = growth inhibition, actives largely listed as inhibitors. 420,000 tested, 15% active. AID 686978, 2013; also: potency is read from the fitted curve at half-maximal effect; nearly all actives have a fitted effect of over 55% in size
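Camptothecin absent (DMSO only). Human TDP1-complemented DT40 knockout cells, 400 cells/well, 37 °C for minimum 48 hr; ATP measured via CellTiter-Glo, 30 min dark incubation, luminescence.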
HT1080 IDH1KD tx: qHTS for induction of synthetic lethality in tumor cells producing 2HG: qHTS for the HT-1080-IDH1KD cell line; 360,000 tested, 2% active; Potency, µM (doses to about 46.1 µM), inactives show at the top dose activity, negative = toxicity, actives largely listed as cytotoxic; AID 686971, 2013; HT-1080 IDH1 knockdown viability, ATP luminescence, 48 h;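 also: potency is read from the fitted curve at half-maximal effect; 0% = DMSO wells and -100% = cell-free medium wells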
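% activity derives from luminescence (CellTiter-Glo), normalised to DMSO and no-cell wells. HT-1080-IDH1KD cells, 750/well, had 48 h compound exposure at 37 °C.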
HT1080NT lethal: qHTS for induction of synthetic lethality in tumor cells producing 2HG: qHTS for the HT-1080-NT fibrosarcoma cell line; HT-1080-NT fibrosarcoma viability, CellTiter-Glo ATP luminescence, 48 h; Potency, µM (series often up to 46.1 µM), without a hit: at the top dose activity, negative = less viability, most hits filed as cytotoxic; 360,000 tested, 1.6% active;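 also: NT is the 2HG producing partner of a matched IDH1 knockdown line; potency is read from the fitted curve at half-maximal effect; 0% = DMSO-treated cells and -100% = media-only wells without cells; nearly all actives have a fitted effect of over 55% in size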
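Luminescent CellTiter-Glo readout after 48 hours of compound exposure at 37 degrees C defined viability of HT-1080-NT cells. Activity was normalized to DMSO wells and cell-free media wells; concentration-response curves were fitted and assigned curve classes.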
DT40 TDP1 CPT: qHTS for Inhibitors of human tyrosyl-DNA phosphodiesterase 1 (TDP1): qHTS in cells in presence of CPT; Potency, µM (top dose mostly 46.2 µM), for the others: at the top dose activity change, negative = growth inhibition, most hits filed as inhibitors; 420,000 tested, 12% active; AID 686979, 2013; chicken DT40 Tdp1-/-;hTDP1 cells + 20 nM CPT, ATP luminescence, 48 h; also: potency is read from the fitted curve at half-maximal effect; nearly all actives have a fitted effect of over 55% in size
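Chicken DT40 Tdp1-/- cells complemented with human TDP1, 400 cells/well, exposed to compounds plus 20 nM camptothecin for at least 48 h at 37 C; viability read as ATP content by CellTiter-Glo luminescence.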
IL1B secr inh: qHTS for Inhibitors of Inflammasome Signaling: IL-1-beta AlphaLISA Primary Screen; THP-1 LPS/ATP IL-1B secretion, AlphaLISA, 16 h; stronger effect = lower value; activity change, % at 57.5 µM; 360,000 tested, 4.7% active; AID 743279, 2014; in the data active = activity change below about -50%; inconclusive = mostly about -30% to -49%
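Secreted IL-1B measured by AlphaLISA bead assay after 16 h compound exposure of THP-1 cells; compounds (final up to 57.5 uM) added 1 h before LPS (250 ng/mL) and ATP (1.25 mM) stimulation; lower signal means less secretion.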
* hit, by the source's call; ? = inconclusive; . = no result shown; ! = not confirmed by another sample. Unless noted, calls follow the shape of the dose curve; as a rule, active = well fitted curve in the direction sought with a large enough effect; inconclusive = small, poorly fitted or top-dose-only effect, or another doubt; inactive = no such curve, though single readings can be large; an effect the other way counts as inactive or inconclusive. Unless noted, % is scaled to controls: 0 for no effect and ±100 for the full control effect.

SMILES | TDP1 cell noCPT | HT1080 IDH1KD tx | HT1080NT lethal | DT40 TDP1 CPT | IL1B secr inh
COc1cc(C(c2c(C)[nH]n(-c3ccccc3)c2=O)c2c(C)[nH]n(-c3ccccc3)c2=O)cc(OC)c1OC | ? | ? | ? | -26% | -78*
Cc1ccc(-c2csc3ncnc(OCC(=O)NC(=O)NCc4ccco4)c23)cc1 | ? | ? | ? | ? | -16
O=C(CSc1nc2ccccc2c(=O)n1-c1ccc(F)c(Cl)c1)Nc1ccc2c(c1)CCC2 | -19% | 1% | 7% | ? | 0
CCOC(=O)c1c(C)c(C(=O)Nc2cc(OC)ccc2OC)c(C)n1CC | 18µM* | 7.1µM* | 7.1µM* | 6.5µM* | -2
CCCCC[C@@H]1CCCCC[C@@H](O)C[C@@H](O)[C@@H](O)/C=C/C(=O)O1 | -34% | 5% | 0% | ? | -15
C=CCn1c(O)c(N=Nc2c(C)n(C)n(-c3ccccc3)c2=O)c(=O)[nH]c1=S | 9.2µM* | -14% | -7% | 16µM* | 24
CC[C@H](O)C(C[C@H](C)N(C)C)(c1ccccc1)c1ccccc1 | ? | . | . | 44µM* | .
Nc1c(Br)cc2c3c(cccc13)-c1ccccc1-2 | 5.2µM* | ? | -28% | 8.2µM* | -18
CCNC(C)Cc1cccc(C(F)(F)F)c1 (centres undefined) | -15% | . | . | 2% | .
COc1ccc2cc(C(=O)C3CCCN(C4CCOCC4)C3)ccc2c1 (centres undefined) | 13µM* | -27% | -25% | 21µM* | -15
COc1ccc(-n2c(/C=C/c3ccc(O)cc3)nc3ccccc3c2=O)cc1 | 21µM* | ? | ? | 23µM* | -54*
Cc1ccc(S(=O)(=O)N(C)C[C@H]2Oc3cc(Br)ccc3S(=O)(=O)N([C@H](C)CO)C[C@@H]2C)cc1 | 9% | 0% | 7% | 12% | 0
CCN(C(C)=O)c1cccc(-c2ccnc3c(C#N)cnn23)c1 | 6% | . | . | 4% | .
COC(=O)[C@]1(C)CC[C@@]2(C)CC[C@@]3(C)C4=CCc5c(cc(O)c(O)c5C)[C@]4(C)CC[C@@]3(C)C2C1 (some centres undefined) | 1.8µM* | . | . | 4.6µM* | .
N#Cc1ccc(NC(=O)CN2CCN(C(=O)c3cccs3)CC2)cc1Cl | 16µM* | 1% | 3% | ? | -4
FC(F)(F)c1cccc(C2=CCN(CCc3ccc4ccccc4c3)CC2)c1 | -48% | . | . | -18% | .
CCCCOP(=O)(OCCCC)/C(C#N)=C(/C)O | 2% | 16% | 7% | -2% | 19
CCN(CC)c1ccc(N=Cc2c(O)n(-c3ccccc3)c(=O)[nH]c2=O)cc1 | ? | -4% | -3% | ? | 35
C=CCn1c(O)c(C(C)=Nc2ccc(N(CC)CC)cc2)c(=O)[nH]c1=O | 9.2µM* | ? | ? | 21µM* | 39
N[C@@H](Cc1cc(I)c(O)c(I)c1)C(=O)O | ? | -1% | 4% | -12% | 27
CCCCn1c(NC(=O)c2ccco2)c(C(=O)OCC)c2nc3ccccc3nc21 | 4.6µM* | -26% | ? | 9.2µM* | ?
